Source: PubChem BioAssay (National Center for Advancing Translational Sciences (NCATS))
HT1080 IDH1KD tx = qHTS for induction of synthetic lethality in tumor cells producing 2HG: qHTS for the HT-1080-IDH1KD cell line; HT-1080 IDH1 knockdown viability, ATP luminescence, 48 h; Potency, µM (highest dose often 46.1 µM), hits mostly cytotoxic; actives 2% (n = 360,000); AID 686971, 2013
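% activity derives from luminescence (CellTiter-Glo), normalised to DMSO and no-cell wells. HT-1080-IDH1KD cells, 750/well, had 48 h compound exposure at 37 °C.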
KB-3-1 cytotox = qHTS assay for MDR1-selective chemotherapeutics: Primary screen using the parental adenocarcinoma cell KB-3-1; KB-3-1 viability, CellTiter-Glo ATP luminescence, 72 h; actives 1.4% (n = 400,000); Potency, µM (titrated, usually from 46.1 µM), actives largely listed as cytotoxic; also: nearly all actives have a fitted effect of over 60% in size
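KB-3-1 parental drug-naive adenocarcinoma cells in DMEM/10% FBS, incubated 72 h at 37 C with pin-transferred compounds across a concentration series. Viability by CellTiter-Glo luminescence; concentration-response curves fitted after normalization.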
KB-V1 MDR tox = qHTS assay for MDR1-selective chemotherapeutics: Primary screen using the drug-selected MDR subline cells KB-V1; KB-V1 MDR cells viability, CellTiter-Glo, 72 h; Potency, µM (top dose mostly 46.1 µM), actives largely listed as cytotoxic; actives 3.4% (n = 400,000); AID 1347076, 2019; also: nearly all actives have a fitted effect of over 60% in size
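KB-V1 cells (P-gp-expressing MDR subline of KB-3-1) in phenol-red-free DMEM with 10% FBS were exposed to library compounds over a concentration series for 72 h at 37 degrees C. Viability read by CellTiter-Glo luminescence; concentration-effect curves fitted after normalization.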
HT1080NT lethal = qHTS for induction of synthetic lethality in tumor cells producing 2HG: qHTS for the HT-1080-NT fibrosarcoma cell line | HT-1080-NT fibrosarcoma viability, CellTiter-Glo ATP luminescence, 48 h | Potency, µM (doses to about 46.1 µM), actives largely listed as cytotoxic | actives 1.6% (n = 360,000) | AID 686970, 2013;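 also: NT is the 2HG producing partner of a matched IDH1 knockdown line; nearly all actives have a fitted effect of over 55% in size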
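Read-out is CellTiter-Glo luminescence after 10 minutes at room temperature, following 48 hours' compound treatment of HT-1080-NT cells (750 cells/well, RPMI, 5% FBS, 37 degrees C).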
DT40 TDP1 no CPT = qHTS for Inhibitors of human tyrosyl-DNA phosphodiesterase 1 (TDP1): qHTS in cells in absence of CPT; DT40 Tdp1-/- hTDP1 cells, no CPT, ATP luminescence, 48 h; Potency, µM (highest dose often 46.2 µM), actives largely listed as inhibitors; actives 15% (n = 420,000); also: nearly all actives have a fitted effect of over 55% in size
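Growth of hTDP1-complemented DT40 Tdp1-knockout cells is measured by ATP luminescence after at least 48 hr compound exposure at 37 °C, with DMSO substituting for the 20 nM CPT used in the parallel screen.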
DT40 TDP1 CPT = qHTS for Inhibitors of human tyrosyl-DNA phosphodiesterase 1 (TDP1): qHTS in cells in presence of CPT | actives 12% (n = 420,000) | Potency, µM (highest dose often 46.2 µM), most hits filed as inhibitors | chicken DT40 Tdp1-/-;hTDP1 cells + 20 nM CPT, ATP luminescence, 48 h; also: nearly all actives have a fitted effect of over 55% in size
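Chicken DT40 Tdp1-/- cells stably complemented with human TDP1 were seeded at 400 cells/well in medium containing 20 nM camptothecin, exposed to pin-transferred compounds, and grown at 37 °C for at least 48 hr. Viability was read as ATP luminescence.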
Each line names hits and unclear results; the compound was inactive in the other large screens. Compounds with a hit are over-represented: about 19% of the library has one in this group of screens. Calls follow the shape of the dose curve; as a rule, active = well fitted curve in the direction sought with a large enough effect; inconclusive = small, poorly fitted or top-dose-only effect, or another doubt; inactive = no such curve, though single readings can be large; an effect the other way counts as inactive or inconclusive.

CCCCS(=O)(=O)Nc1ccc2cn[nH]c2c1	none
O=C(c1cnc(N2CCCCC2)c2ccccc12)N1CCN(c2ccccc2F)CC1	DT40 TDP1 no CPT inconclusive, DT40 TDP1 CPT 16µM (no result: HT1080 IDH1KD tx, HT1080NT lethal)
CNc1c(N)c(=O)oc2ccccc12	none
Cc1cc(C(=O)CSc2nc3ccccc3n2C)c(C)n1C	DT40 TDP1 no CPT inconclusive, DT40 TDP1 CPT inconclusive
O=S1(=O)N=C(Oc2ccc(Br)cc2)c2ccccc21	none (no result: HT1080 IDH1KD tx, HT1080NT lethal, DT40 TDP1 no CPT, DT40 TDP1 CPT)
Cc1csc(N(C(=O)c2cccc(S(=O)(=O)N(C)C)c2)c2ccccc2)n1	KB-3-1 cytotox inconclusive, DT40 TDP1 no CPT inconclusive, DT40 TDP1 CPT 15µM
COC(=O)c1cc(OC)c(OC)cc1NC(=O)c1ccccc1C	none
C=CCn1c(=O)c2ccccc2n2c(SCc3nnc(-c4ccccc4Br)o3)nnc12	DT40 TDP1 CPT inconclusive
COc1ccc(C(O)c2nc(-c3ccncc3)cs2)cc1 (configuration not stated)	HT1080NT lethal inconclusive, DT40 TDP1 no CPT 10.3µM, DT40 TDP1 CPT 18.4µM
COC(=O)c1sc(-c2ccc(Cl)cc2)cc1NC(=O)CSCC(=O)O	none
Cn1c(N)c(C(C[N+](=O)[O-])c2ccccc2Cl)c(=O)n(C)c1=O (configuration not stated)	DT40 TDP1 no CPT 4.6µM, DT40 TDP1 CPT 4.1µM
CCOC(=O)C1CCCN(C(=O)c2oc3ccccc3c2C)CC1 (configuration not stated)	DT40 TDP1 CPT inconclusive
Cc1ccc(-c2nc3scc(CCNS(=O)(=O)c4ccc(C)c(C)c4)n3n2)cc1	DT40 TDP1 no CPT 21µM, DT40 TDP1 CPT inconclusive (no result: HT1080 IDH1KD tx, KB-3-1 cytotox, KB-V1 MDR tox, HT1080NT lethal)
Cc1sc2ncnc(SCC(=O)NC(C)C(C)C)c2c1C (configuration not stated)	DT40 TDP1 no CPT 16.4µM, DT40 TDP1 CPT 16.4µM
COc1ccc(S(=O)(=O)N(CC(=O)NCCC(C)C)c2ccccc2)cc1OC	DT40 TDP1 no CPT inconclusive
Cc1ccc(C(=O)Nc2ccccc2C(=O)NCc2ccccc2)cc1	KB-V1 MDR tox 4.6µM, DT40 TDP1 no CPT inconclusive, DT40 TDP1 CPT inconclusive
COc1ccc(NC(=O)CN2C(=O)NC3(CCCCCCC3)C2=O)cc1	none
COC(=O)N1CCC2(CC1)CN(C(=O)Nc1ccc(OC)cc1)C2	none (no result: HT1080 IDH1KD tx, KB-3-1 cytotox, KB-V1 MDR tox, HT1080NT lethal)
CCn1cc(C(=O)NCCc2ccc(OC)c(OC)c2)c(=O)c2cc(S(=O)(=O)N3CCOCC3)ccc21	DT40 TDP1 no CPT 18µM, DT40 TDP1 CPT inconclusive
O=C(Cc1cccs1)Nc1ccc(Cl)cc1	DT40 TDP1 no CPT inconclusive
